# Reference: PubChem BioAssay (NCI)
# The panel holds about 83,000 compounds, 20% with a hit somewhere; the sample as a whole holds those more often.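 Values shown are percent growth following 48 h exposure of cells in 96-well plates to a single concentration of compound; below 10 was considered active.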 Values without a mark were called inactive. The source made the active and inactive calls.
# Key:
# Experiment in all cases: NCI-60 one-dose screen, 48 h (100 = growth as untreated, 0 = no growth, -100 = all killed)
# Conditions in all cases: 10 µM unless noted
# [1] = test system: SK-MEL-2 melanoma
# [2] = test system: EKVX NSCLC
# [3] = test system: SN12C renal
# [4] = test system: UO-31 renal
# [5] = test system: TK-10 renal
# [6] = test system: ACHN renal
# [7] = test system: CAKI-1 renal
# [8] = test system: A498 renal
# [9] = test system: CCRF-CEM leukemia
# [10] = test system: MOLT-4 leukemia
# [11] = test system: SR leukemia
# [12] = test system: RPMI-8226 leukemia
# [13] = test system: OVCAR-8 ovarian
# [14] = test system: OVCAR-4 ovarian
# [15] = test system: SK-OV-3 ovarian
# [16] = test system: IGROV1 ovarian
# [17] = test system: HS 578T breast
# [18] = test system: NCI/ADR-RES ovarian
# [19] = test system: OVCAR-3 ovarian
# [20] = test system: OVCAR-5 ovarian
SMILES,growth [1],growth [2],growth [3],growth [4],growth [5],growth [6],growth [7],growth [8] [%],growth [9],growth [10],growth [11],growth [12],growth [13],growth [14],growth [15] [%],growth [16],growth [17],growth [18],growth [19],growth [20] [%]
CCOC(=O)C#Cc1c(C(=O)OCC)nnn1[C@@H]1O[C@H](CO)[C@H]2OC3(CCCCC3)O[C@H]21,106%,105%,75.6%,5.58% (active),-3.79% (active),-53% (active),-99.7% (active),110,6.89% (active),22.3%,-8.98% (active),14.2%,95.3%,56%,98.1,96%,89.7%,100%,,
COc1ccc(/C=C2\COc3ccc(O)c(O)c3C2=O)cc1,57.4%,48%,-39.1% (active),-86.3% (active),7.43% (active),-42% (active),2.2% (active),24.4,7.73% (active),3.83% (active),21.6%,4.17% (active),7.39% (active),48.4%,63.5,1.03% (active),19.5%,6.53% (active),11.1%,
COc1cc(-c2csc(NC(=O)c3cc(-n4cnc(C)c4)cc(C(F)(F)F)c3)n2)cc(OC)c1OC,67.6%,69.1%,44.1%,29.8%,85.6%,54.3%,62.8%,60.6,24.4%,37.3%,34%,24.1%,40.2%,70.9%,114,52%,26.7%,64.9%,65%,
O=C(O)c1[nH]c(=O)[nH]c(=O)c1[N+](=O)[O-],158%,119%,108%,96.3%,119%,102%,95.2%,118,113%,77.4%,,112%,101%,122%,116,133%,106%,103%,134%,126
COc1cc(NC(C)CCCNC(C)C)c2ncccc2c1OC (configuration not stated),90.8%,105%,85.8%,57.7%,105%,104%,88.2%,61.3,89.3%,98.4%,110%,87.7%,91.3%,76.1%,96.3,75.9%,91.9%,85.4%,70%,
CCN(CC)CCCN1C(=O)c2c(c(C)c3c(oc4cc(O)ccc43)c2C)C1=O,98%,108%,-75% (active),90.8%,112%,51.5%,-81% (active),104,-6.12% (active),-5.26% (active),8.28% (active),-30% (active),-39.4% (active),-50.2% (active),105,-74.5% (active),101%,-40.4% (active),118%,
Cc1ccccc1Cn1cnc2ccc(-c3cc(NC(=O)c4ccc(NC5CCN(C)CC5)cc4)n[nH]3)cc21,98.3%,91.9%,29.7%,89.2%,105%,107%,68.6%,47.8,72%,43%,52.9%,77.1%,104%,62.5%,75.7,26.5%,2.06% (active),104%,99.8%,
CC(C)=CCC[C@](C)(O)[C@H]1CC[C@]2(C)[C@@H]1CC[C@@H]1[C@@]3(C)Cc4nccnc4C(C)(C)[C@@H]3CC[C@]12C,82.7%,70.6%,72.3%,79.9%,94.9%,85%,70.2%,91.4,68.4%,66.7%,,43.2%,101%,90.1%,84.1,104%,97.6%,83.6%,90.3%,89.9
Cc1ccc2c(n1)C(=O)c1[nH]c3ccccc3c1C2=O,64.2%,43.7%,36.5%,50.5%,115%,49.2%,56.4%,69.2,55.9%,35.1%,39.8%,46.9%,53%,22.2%,85.6,33.8%,69.2%,58.6%,-5.11% (active),
Cc1ccc(CNc2ccc(Cl)cc2NCc2ccc(C)c(O)c2)cc1O,33.3%,80.2%,-27.8% (active),11.9%,52.3%,0.115% (active),37.4%,82.2,9.13% (active),-10.5% (active),-33% (active),16%,23.6%,,54.7,24.2%,42.7%,15.4%,10.9%,
CC(=O)[C@@H]1CCC=C2CC[C@]3(C)[C@@H](CC[C@@H]4[C@@]5(C)CCCNC(C)(C)[C@@H]5CC[C@]43C)[C@H]21,-52.3% (active),-47.8% (active),-87.9% (active),18.4%,-46.6% (active),-82.4% (active),-92.5% (active),69.8,-23.4% (active),-46.4% (active),,-49.2% (active),-84.4% (active),-67.5% (active),93,-94.2% (active),-30.9% (active),-52.2% (active),-93.3% (active),16.8
CCc1nc2c(=O)[nH]cnc2o1,113%,104%,109%,75.7%,108%,105%,100%,102,108%,108%,92.8%,109%,111%,96.2%,110,111%,102%,101%,111%,
CCCCCCNC(=O)Oc1ccc(/C(=C(/C)Cc2ccc(OC)cc2)c2ccc(OCCCN(C)C)cc2)cc1,26.9%,83%,45.8%,0.897% (active),51.3%,37%,44.5%,97.3,-2.26% (active),-12.3% (active),,-20.4% (active),13.3%,60.7%,88.4,41.6%,52.9%,67.5%,55.9%,85.3
Nc1nc2c([nH]1)c1[nH]c3ccccc3c1c1[nH]c3ccccc3c21,-23.5% (active),73.5%,75.6%,62.9%,91.4%,59.1%,83.2%,134,-3.64% (active),-12.5% (active),-24.9% (active),-22.7% (active),57.5%,66.8%,86.1,58.9%,47.2%,86.5%,36.6%,
CCc1ccc(Oc2cn[nH]c2-c2ccc(OCCc3ccc(F)cc3)cc2O)cc1,90.1%,87.9%,95.3%,81.7%,66.8%,94%,100%,105,95.6%,84.4%,101%,81%,101%,89.5%,102,97.3%,93.1%,89.2%,89.4%,
Cc1ccccc1/C=C1\CN(C(=O)OC(C)(C)C)C/C(=C\c2ccccc2C)C1=O,86.4%,55.6%,-6.85% (active),31.9%,30.3%,-21.7% (active),28.8%,84.8,2.95% (active),10.8%,8.93% (active),-23.7% (active),17.1%,-2.97% (active),74.9,26%,31.2%,15.7%,-30.9% (active),
